# Test results: ChEMBL document CHEMBL1157539, “Thousands of chemical starting points for antimalarial lead identification” (Nature, 2010)
# Columns and labels:
# Assay type in all cases: functional
# Plasmodium falciparum [1] = test: GSK_TCMDC: Inhibition of Plasmodium falciparum 3D7 in whole red blood cells, using parasite LDH activity as an index of growth. Test compounds present at 2uM
# Plasmodium falciparum [2] = test: GSK_TCMDC: Inhibition of Plasmodium falciparum Dd2 in whole red blood cells, using parasite LDH activity as an index of growth. Test compounds present at 2uM
# HepG2 = test: GSK_TCMDC: Percent inhibition of human HepG2 cell line. Test compounds present at 10uM.
Compound,Inhibition (Plasmodium falciparum [1]) [%],Inhibition (Plasmodium falciparum [2]) [%],Inhibition (HepG2) [%]
CCNc1cc(C(=O)N[C@@H](Cc2ccccc2)[C@H](O)CNCCC(C)c2ccccc2)cc(N2CCCC2=O)c1.O=C(O)C(F)(F)F (stereo partly drawn),99,95,0
CCCCN(Cc1cc(Cl)c(OC)c(OC)c1)c1ccc(C(O)(C(F)(F)F)C(F)(F)F)cc1.O=C(O)C(F)(F)F,98,73,3
O=[N+]([O-])c1ccc2c(c1)c1ccccc1n2Cc1ccccc1O,93,84,0
Cc1ccccc1CNc1nccc(NCCC(=O)Nc2ccccc2)n1.O=C(O)C(F)(F)F,90,15,16
Cc1ccc(Cc2c(N)nc3nc(N)nc(N)c3c2C)cc1.Cl,95,8,59
Cc1cc(CNCCCCCNCc2cccc([N+](=O)[O-])c2)ccc1O,98,0,14
CN(C)Cc1ccc(-c2cccc(NC(=O)c3ccc(Cl)cc3)c2)cc1.O=C(O)C(F)(F)F,94,13,24
CN1CCN(c2ccc(-c3cccc(NC(=O)c4cccc(Cl)c4)c3)nn2)CC1,94,37,5
CCCCCCN1CCC(NCc2ccc(Cl)cc2)CC1.O=C(O)C(F)(F)F,98,9,19
Cc1[nH]c(C)c(-c2ccc(-c3cc(C(F)(F)F)cc(C(F)(F)F)c3)nc2)c(=O)c1Br,98,96,18
O=C(Nc1ccccc1Cl)N(Cc1cc(Cl)cc(Cl)c1)CC(O)COc1ccc(Cl)c(F)c1 (stereo not drawn),93,17,0
